Screening data from PubChem.
GPR151 activ – activators of human GPR151, primary screen, cell-based, PathHunter beta-arrestin, luminescence | G-protein coupled receptor 151 (Homo sapiens), Q8TDV0 | PathHunter beta-arrestin GPR151 cells | activation, % at 11.2 µM | actives 1% (n = 650,000) | AID 1508602, 2020; in the data active = activation above about 4.9%
Target sequence (Q8TDV0 whole entry, looked up): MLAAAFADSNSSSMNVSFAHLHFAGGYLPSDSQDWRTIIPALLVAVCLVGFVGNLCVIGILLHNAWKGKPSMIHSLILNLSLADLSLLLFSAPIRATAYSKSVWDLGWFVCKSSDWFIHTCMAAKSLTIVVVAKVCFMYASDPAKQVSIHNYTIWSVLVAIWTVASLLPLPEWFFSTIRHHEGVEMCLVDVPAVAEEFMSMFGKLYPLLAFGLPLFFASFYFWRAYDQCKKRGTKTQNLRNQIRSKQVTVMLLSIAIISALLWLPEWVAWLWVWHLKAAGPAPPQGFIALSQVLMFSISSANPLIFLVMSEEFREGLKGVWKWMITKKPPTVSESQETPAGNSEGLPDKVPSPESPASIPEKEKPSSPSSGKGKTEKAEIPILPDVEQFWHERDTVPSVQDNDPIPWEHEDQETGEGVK
FBW7 act – FBW7 E3 ligase activators, primary screen, biochemical, AlphaScreen, human. AlphaScreen FBW7–phospho-cyclin E peptide binding, activator screen. F-box/WD repeat-containing protein 7 (Homo sapiens), Q969H0. normalized activity (activation), % at 26.1 µM. actives 0.13% (n = 650,000); in the data active = normalized activity above about 1.9%;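 note: purified mutant Fbw7 with reduced substrate affinity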
MITF inh – MITF inhibitors, primary screen, biochemical, AlphaScreen, human. inhibition, % at 2.6 µM. Microphthalmia-associated transcription factor (Homo sapiens), O75030. AlphaScreen MITF homodimerization, bead proximity signal. actives 0.91% (n = 650,000); in the data active = inhibition above about 50%
TEAD-YAP inh – TEAD-YAP interaction inhibition, primary screen, TEAD-YAP interaction inhibitor project, luminescence, HEK-TIYL cells; actives 1.4% (n = 640,000); inhibition, % at 9.12 µM; TEAD-Gal4/YAP UAS-luciferase luminescence; in the data active = inhibition above about 32%
MITF inh conf – MITF inhibitors, retest of hits, confirmation, biochemical, AlphaScreen, triplicate; inhibition, % at 2.6 µM; AID 1259372, 2018; shares compounds with MITF inh; actives 16% (n = 4,700); AlphaScreen MITF homodimerization, biotin/His-MITF beads;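 active = inhibition above a cutoff derived from the DMSO control wells, cut at about 28% in these data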;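 note: inhibitors lower the bead chemiluminescence by keeping MITF from dimerizing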
AlphaScreen DR – AlphaScreen optical interference compounds, dose response, counter-screen, biochemical, HTS; shares compounds with MITF inh; AlphaScreen optical interference counterscreen, cell-free; IC50, µM; actives 6% (n = 480); call rule not given here
AlphaScreen intf2 – AlphaScreen optical interference compounds, counter-screen for MITF inhibitor project, biochemical, triplicate; shares compounds with MITF inh; inhibition, % at 2.6 µM; LysRS AlphaScreen counterscreen, signal interference; actives 7.6% (n = 4,700);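 active = inhibition above a cutoff derived from the DMSO control wells, cut at about 30% in these data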
Numbers stand for hits; . = inactive; / = no result shown. Most compounds without a hit are left out; they make up all but 3.5% or so of the library.

SMILES | GPR151 activ | FBW7 act | MITF inh | TEAD-YAP inh | MITF inh conf | AlphaScreen intf2 | others
Cc1nc2scc(-c3ccc(C(C)C)cc3)c2c(=O)n1/N=C/N(C)C | . | . | . | . | / | /
CC(C)NC(=O)C1CCN(Cc2cccc(Cl)c2Cl)CC1 | . | . | 54 | . | . | .
CCC1CCCCN1C(=O)Cn1c(=O)n(-c2ccc(F)cc2)c(=O)c2sccc21 (stereo not given) | . | . | . | . | / | /
Cc1ccc2c(c1)-c1c(cnn1CC(=O)N1CCCC1)CO2 | . | . | . | . | / | /
CCOc1cc(/C=C2\C(=O)ON=C2C)cc(Br)c1OCC | . | . | . | . | / | /
C/C=C/c1ccc(OCCCN2CCN(CC)CC2)c(OC)c1 | . | . | 63.1 | . | . | .
CCN(CC)CCN(C)Cc1ccc([N+](=O)[O-])cc1 | . | . | 73 | . | . | .
OC(CNCCNc1cccc2ccccc12)COCc1ccc(Cl)cc1 (stereo not given) | . | . | 53 | . | . | .
c1ccc(CNc2nc(Nc3ccc4ncccc4c3)nc3c2ncn3-c2ccsc2)cc1 | . | . | . | . | / | /
CC1=C(C(=O)OC2CCC(C)CC2)C(c2ccccc2Cl)NC(=O)N1 (stereo not given) | . | . | 81 | . | . | .
CCCNc1cc(C)nc(Nc2cccnc2)n1 | . | . | . | . | / | /
CC1CCN(C2CCN(Cc3cccc(Cl)c3)CC2)CC1 | . | . | 57 | . | . | .
COc1ccc(C2NC(C(=O)O)C3C(=O)N(c4ccc(F)cc4)C(=O)C23)c(OC)c1OC (stereo not given) | . | . | . | . | / | /
CC1CCC(N2CCN(Cc3cccc(Cl)c3)CC2)CC1 (stereo not given) | . | . | 64 | . | . | .
CCCN(CCO)Cc1ccccc1C(F)(F)F | . | . | 51 | . | . | .
CC(=O)Nc1ccc(NC(=O)Cc2ccc(Br)cc2)cc1 | . | . | 58 | . | . | .
Cc1nn(-c2ccccc2)c2c1C(c1ccccc1Cl)C(C#N)=C(N)O2 (stereo not given) | . | . | . | . | / | /
O=C(c1cccc(F)c1)N1CCN(Cc2cccc3ccccc23)CC1 | . | . | 58.4 | . | . | .
Nc1sc2c(c1C(=O)NCC1CCCO1)CCCC2 (stereo not given) | . | . | . | . | / | /
CN(C)CCN(C)Cc1ccc([N+](=O)[O-])cc1 | . | . | 83.0 | . | . | .
O=C(Nc1ccc(F)c([N+](=O)[O-])c1)c1cccnc1 | . | . | . | . | / | /
CCOC(=O)c1c(NC(=O)c2nc(S(C)(=O)=O)ncc2Cl)sc(C)c1C | . | . | . | . | / | /
CCN1CCN(CCOCCOc2ccc3ccccc3c2Cl)CC1 | . | . | 51 | . | . | .
CCN1CCN(CC(=O)Nc2ccccc2)CC1 | . | . | 59.5 | . | . | .
C/C=C/c1ccc(OCCCCN2CCNCC2)c(OC)c1 | . | . | 59 | . | . | .
SMILES | GPR151 activ | FBW7 act | MITF inh | TEAD-YAP inh | MITF inh conf | AlphaScreen intf2 | others
CC(C)(C)NC(=O)COC(=O)Cc1ccc(Cl)cc1 | . | . | 116.3 | . | . | .
O=C(NCC(c1ccsc1)N1CCCCCC1)c1c(F)cccc1F (stereo not given) | . | . | 84 | . | . | .
O=S(=O)(Nc1ccc(S(=O)(=O)Nc2ccccc2)cc1)c1ccccc1 | . | . | . | . | / | /
O=C(O)COc1ccc(-n2cccc2)cc1 | . | . | 74 | . | 50 | . | AlphaScreen DR=.
Nn1c(CSc2nc3ccccc3o2)nnc1CSc1nc2ccccc2o1 | . | . | . | . | / | /
O=C(NCc1ccco1)c1ccc(CS(=O)c2ccc(Br)cc2)o1 (stereo not given) | . | . | 76.9 | . | . | .
COc1cc(S(=O)(=O)N2CCC(C(N)=O)(N3CCCCC3)CC2)ccc1-n1cnnn1 | . | . | . | . | / | /
CN1CCN(C(=O)c2cc3c(=O)n(C)c4ccccc4c3s2)CC1 | . | . | . | . | / | /
O=C(CNCCN1CCOCC1)Nc1ccc(N2CCCC2)cc1 | . | . | 73 | . | 29 | 60
